ST2 inh – inhibitors of human ST2 (IL1RL1) binding to IL-33 | inhibition, % for hits at 17 µM | AID 1259354 | hit rate 2.3% among 78,000 | AlphaLISA ST2-Fc/biotin-IL-33 interaction, 1 h | Q01638; in the data active = inhibition above about 30%
* marks the source's active call; other numbers are inactive results; i = inactive. This excerpt belongs to a sample that is enriched for hits.

SMILES	ST2 inh
CCN(CC)C(=O)c1ccc(NC(C)=O)cc1	i
CC(C)c1ccc(CN2CCN(c3ccccc3)CC2)cc1	i
Cc1cccc(N2CCN(Cc3ccc(F)cc3)CC2)c1C	i
Fc1ccc(CN2CCN(c3ccccc3Cl)CC2)cc1	i
COc1cc(C)c(CN2CCN(c3ccc(F)cc3)CC2)cc1C	i
Cc1c(CCN)c2ccccc2n1-c1ccccc1	37.0%*
CCN1CCN(Cc2ccc(OC)c(C)c2)CC1	i
COCCC(=O)N1C[C@@H]2C[C@H](C1)c1ccc(NS(=O)(=O)c3ccccc3)c(=O)n1C2	i
C#C[C@H]1CN2CC[C@H]1C[C@@H]2CNS(=O)(=O)c1ccc(Cl)cc1	i
O=[N+]([O-])c1cc(F)c(N2CCCCC2)cc1Br	42.0%*
CN(CCc1ccccn1)C[C@H]1CN2CC[C@H]1C[C@@H]2CNS(C)(=O)=O	i
N#Cc1c(Cl)c(Cl)nc(N2CCCNCC2)c1Cl	43.0%*
CN1CCN(Nc2ccc([N+](=O)[O-])cn2)CC1	i
Brc1ccc(CN2CCN(c3ccccc3)CC2)cc1	32.0%*
Fc1ccc(N2CCN(Cc3ccccc3)CC2)cc1	i
O=[N+]([O-])c1ccc(N2CCN(Cc3ccc(O)cc3)CC2)cc1	i
COc1ccc(CN2CCN(Cc3ccccc3Cl)CC2)cc1Br	i
Cc1cccc(N2CCN(Cc3ccccc3)CC2)c1C	i

From PubChem
